Experimental data reported in PubChem BioAssay AID1159580 (chemical genetic matrix, 2015).
In all, about 5,500 compounds went through this assay and about 2,000 (36%) were called active. About 18% were inconclusive and are not listed. No stated cut-off is given here; in the data, active means normalized growth mostly below about 0.91 (no sharp cut-off); inconclusive means no clear call, values can overlap the other calls; inactive means mostly above about 0.92. This is one part of the list.

Test: chemical genetic growth profiling, strain panel (AID 1159580);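 further: tested at 20 µM; growth read once vehicle control cultures reached saturation at 30 °C; 1 = growth at the plate median or of vehicle wells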
Conditions: S. cerevisiae deletion strains, growth OD

Measured: normalized growth

COC(=O)[C@@H]1OC(=O)C2OC23[C@@]1(C)CCC1[C@]2(C)C(C[C@H](O)[C@]13C)C(C)(C)[C@H](OC(C)=O)C[C@@H]2OC(C)=O (some centres not stated)
inactive: locus YAL021C, strain ccr4, stronger effect = lower value 1.01 | locus YAL026C, strain drs2, stronger effect = lower value 1.01 | locus YAL030W, strain snc1, stronger effect = lower value 1.01 | locus YBL061C, strain skt5, stronger effect = lower value 1.01 | locus YBR009C, strain hhf1, stronger effect = lower value 1.03 | locus YBR021W, strain FUR4, stronger effect = lower value 1.01 | locus YBR023C, strain chs3, stronger effect = lower value 1.02 | locus YBR171W, strain sec66, stronger effect = lower value 1.02 | locus YBR229C, strain ROT2, stronger effect = lower value 1.01 | locus YBR231C, strain swc5, stronger effect = lower value 1.01 | locus YBR279W, strain paf1, stronger effect = lower value 1.02 | locus YCL011C, strain gbp2, stronger effect = lower value 1 | locus YCL016C, strain dcc1, stronger effect = lower value 1.02 | locus YCL029C, strain bik1, stronger effect = lower value 0.999 | locus YCL061C, strain MRC1, stronger effect = lower value 1.02 | locus YCL069W, strain vba3, stronger effect = lower value 1.01 | locus YCR088W, strain abp1, stronger effect = lower value 1.02 | locus YDL005C, strain med2, stronger effect = lower value 1.02 | locus YDL035C, strain GPR1, stronger effect = lower value 1.04 | locus YDL040C, strain nat1, stronger effect = lower value 1.01 | locus YDL074C, strain BRE1, stronger effect = lower value 1.04 | locus YDL101C, strain DUN1, stronger effect = lower value 1 | locus YDL134C, strain PPH21, stronger effect = lower value 1 | locus YDL185W, strain tfp1, stronger effect = lower value 1 | locus YDL192W, strain arf1, stronger effect = lower value 1.01 | locus YDR001C, strain nth1, stronger effect = lower value 1.01 | locus YDR069C, strain doa4, stronger effect = lower value 1.03 | locus YDR101C, strain arx1, stronger effect = lower value 1 | locus YDR137W, strain rgp1, stronger effect = lower value 1.05 | locus YDR159W, strain sac3, stronger effect = lower value 1.01 | locus YDR162C, strain NBP2, stronger effect = lower value 1.02 | locus YDR195W, strain ref2 0.98 | locus YDR297W, strain sur2, stronger effect = lower value 1.01 | locus YDR318W, strain mcm21, stronger effect = lower value 1.01 | locus YDR334W, strain swr1, stronger effect = lower value 1.02 | locus YDR335W, strain msn5, stronger effect = lower value 1.05 | locus YDR388W, stronger effect = lower value 0.989 | locus YDR392W, strain spt3, stronger effect = lower value 1.03 | locus YDR502C, strain sam2, stronger effect = lower value 0.993 | locus YEL003W, strain gim4, stronger effect = lower value 1.02 | locus YEL037C, strain rad23, stronger effect = lower value 1.01 | locus YEL061C, strain CIN8 (second series), stronger effect = lower value 1.02 | locus YEL061C, strain CIN8, stronger effect = lower value 1.01 | locus YER015W, strain faa2, stronger effect = lower value 1.02 | locus YER016W, strain bim1, stronger effect = lower value 1.01 | locus YER110C, stronger effect = lower value 0.995 | locus YER111C, strain swi4, stronger effect = lower value 1.01 | locus YER155C, strain BEM2 (second series), stronger effect = lower value 1.02 | locus YER155C, strain BEM2, stronger effect = lower value 1 | locus YER167W, strain BCK2, stronger effect = lower value 1.02 | locus YFR010W, strain ubp6, stronger effect = lower value 1.01 | locus YGL078C, strain dbp3, stronger effect = lower value 0.994 | locus YGL086W, strain mad1, stronger effect = lower value 1 | locus YGL167C, strain pmr1, stronger effect = lower value 1.02 | locus YGL173C, strain kem1, stronger effect = lower value 1.01 | locus YGL227W, strain vid30, stronger effect = lower value 1.03 | locus YGL240W, strain doc1, stronger effect = lower value 1.04 | locus YGL248W, strain PDE1, stronger effect = lower value 1.01 | locus YGL253W, strain hxk2, stronger effect = lower value 1.02 | locus YGR135W, strain pre9, stronger effect = lower value 0.981 | locus YGR252W, strain gcn5, stronger effect = lower value 0.989 | locus YHR013C, strain ard1, stronger effect = lower value 1.02 | locus YHR027C, strain rpn1, stronger effect = lower value 1.02 | locus YHR030C, strain SLT2, stronger effect = lower value 0.999 | locus YHR079C, strain IRE1 (second series), stronger effect = lower value 1.01 | locus YHR079C, strain IRE1, stronger effect = lower value 0.977 | locus YHR094C, strain hxt1, stronger effect = lower value 0.995 | locus YHR129C, strain ARP1, stronger effect = lower value 1.01 | locus YHR142W, strain chs7, stronger effect = lower value 1.02 | locus YHR200W, strain rpn10, stronger effect = lower value 0.987 | locus YIL066C, strain RNR3, stronger effect = lower value 1.03 | locus YIL073C, strain SPO22, stronger effect = lower value 1.05 | locus YIL125W, strain kgd1, stronger effect = lower value 0.998 | locus YIR030C, strain dcg1, stronger effect = lower value 1.01 | locus YJL092W, strain hpr5, stronger effect = lower value 1.02 | locus YJL095W, strain BCK1 (second series), stronger effect = lower value 1.02 | locus YJL095W, strain BCK1, stronger effect = lower value 1 | locus YJL115W, strain asf1, stronger effect = lower value 1.02 | locus YJL129C, strain trk1, stronger effect = lower value 1 | locus YJL134W, strain LCB3, stronger effect = lower value 1.01 | locus YJL154C, strain vps35, stronger effect = lower value 1.01 | locus YJL164C, strain tpk1, stronger effect = lower value 1.02 | locus YJL166W, strain qcr8, stronger effect = lower value 1.01 | locus YJL168C, strain set2, stronger effect = lower value 0.991 | locus YJL187C, strain SWE1 (second series), stronger effect = lower value 1 | locus YJL187C, strain SWE1, stronger effect = lower value 1 | locus YJR043C, strain POL32, stronger effect = lower value 1.01 | locus YJR066W, strain TOR1, stronger effect = lower value 0.906 | locus YKL009W, strain mrt4, stronger effect = lower value 1 | locus YKL068W, stronger effect = lower value 1.01 | locus YKL085W, strain MDH1 (second series), stronger effect = lower value 1 | locus YKL085W, strain MDH1, stronger effect = lower value 1 | locus YKL160W, strain elf1, stronger effect = lower value 1.02 | locus YKL190W, strain CNB1, stronger effect = lower value 1.01 | locus YKR001C, strain vps1, stronger effect = lower value 0.98 | locus YKR026C, strain gcn3, stronger effect = lower value 1.01 | locus YKR091W, strain srl3, stronger effect = lower value 1.01 | locus YLL001W, strain dnm1, stronger effect = lower value 1.02 | locus YLL026W, stronger effect = lower value 1.01 | locus YLL041C, strain sdh2, stronger effect = lower value 1 | locus YLR027C, strain aat2, stronger effect = lower value 1.02 | locus YLR039C, strain RIC1, stronger effect = lower value 1.03 | locus YLR058C, strain SHM2, stronger effect = lower value 1.02 | locus YLR102C, strain apc9, stronger effect = lower value 0.997 | locus YLR113W, strain HOG1, stronger effect = lower value 1.04 | locus YLR221C, strain rsa3, stronger effect = lower value 1.01 | locus YLR258W, strain gsy2, stronger effect = lower value 1.01 | locus YLR262C, strain YPT6 (second series), stronger effect = lower value 1 | locus YLR268W, strain sec22, stronger effect = lower value 1.02 | locus YLR320W, strain mms22, stronger effect = lower value 1.02 | locus YLR330W, strain CHS5, stronger effect = lower value 1.01 | locus YLR342W, strain FKS1, stronger effect = lower value 1.01 | locus YLR357W, strain rsc2, stronger effect = lower value 1.02 | locus YLR370C, strain arc18, stronger effect = lower value 1.02 | locus YLR371W, strain rom2, stronger effect = lower value 1 | locus YLR384C, strain iki3, stronger effect = lower value 1 | locus YLR418C, strain cdc73, stronger effect = lower value 1.01 | locus YML016C, strain PPZ1, stronger effect = lower value 1 | locus YML032C, strain rad52, stronger effect = lower value 0.994 | locus YML120C, strain ndi1, stronger effect = lower value 1.01 | locus YML124C, strain tub3, stronger effect = lower value 1 | locus YMR058W, strain fet3, stronger effect = lower value 1.02 | locus YMR078C, strain ctf18, stronger effect = lower value 1 | locus YMR125W, strain sto1, stronger effect = lower value 1.01 | locus YMR129W, stronger effect = lower value 1 | locus YMR205C, strain PFK2, stronger effect = lower value 1.02 | locus YMR223W, strain ubp8, stronger effect = lower value 0.99 | locus YMR231W, strain pep5, stronger effect = lower value 1 | locus YMR263W, strain SAP30, stronger effect = lower value 1.01 | locus YMR307W, strain GAS1, stronger effect = lower value 1 | locus YNL067W, strain RPL9B, stronger effect = lower value 1 | locus YNL071W, strain lat1, stronger effect = lower value 1.01 | locus YNL183C, strain NPR1, stronger effect = lower value 0.938 | locus YNL209W, strain ssb2, stronger effect = lower value 1.01 | locus YNL233W, strain BNI4, stronger effect = lower value 1 | locus YNL248C, strain rpa49, stronger effect = lower value 1.01 | locus YNL250W, strain rad50, stronger effect = lower value 0.989 | locus YNL271C, strain bni1, stronger effect = lower value 1.01 | locus YNL298W, strain CLA4, stronger effect = lower value 1 | locus YNL307C, strain MCK1, stronger effect = lower value 0.998 | locus YNL322C, strain KRE1 (second series), stronger effect = lower value 1.02 | locus YNR049C, strain mso1, stronger effect = lower value 1.02 | locus YNR052C, strain pop2, stronger effect = lower value 0.993 | locus YOL006C, strain TOP1, stronger effect = lower value 1.08 | locus YOL012C, strain htz1 1.19 | locus YOL147C, strain pex11, stronger effect = lower value 1 | locus YOR001W, strain rrp6, stronger effect = lower value 1 | locus YOR061W, strain CKA2, stronger effect = lower value 1.03 | locus YOR069W, strain VPS5, stronger effect = lower value 1.01 | locus YOR070C, strain gyp1, stronger effect = lower value 1.02 | locus YOR080W, strain dia2, stronger effect = lower value 1 | locus YOR083W, strain WHI5, stronger effect = lower value 1.02 | locus YOR106W, strain vam3, stronger effect = lower value 1.03 | locus YOR136W, strain idh2, stronger effect = lower value 0.994 | locus YOR144C, strain elg1, stronger effect = lower value 0.996 | locus YOR184W, strain ser1, stronger effect = lower value 1.03 | locus YOR231W, strain MKK1, stronger effect = lower value 0.989 | locus YOR265W, strain rbl2, stronger effect = lower value 0.995 | locus YOR270C, strain vph1, stronger effect = lower value 0.986 | locus YOR290C, strain snf2, stronger effect = lower value 1.04 | locus YOR316C, strain cot1, stronger effect = lower value 0.996 | locus YPL051W, strain arl3, stronger effect = lower value 1.02 | locus YPL078C, strain atp4, stronger effect = lower value 1.03 | locus YPL106C, strain sse1, stronger effect = lower value 1.04 | locus YPL240C, strain hsp82, stronger effect = lower value 1.01 | locus YPL241C, strain CIN2, stronger effect = lower value 1.01 | locus YPL256C, strain CLN2, stronger effect = lower value 0.979 | locus YPR119W, strain clb2, stronger effect = lower value 1 | locus YPR141C, strain kar3, stronger effect = lower value 1.01 | locus YPR163C, strain tif3, stronger effect = lower value 0.996 | locus YPR167C, strain met16, stronger effect = lower value 1 | strain wtn01, stronger effect = lower value 1
